Compound activity from PubChem BioAssay.
EBV LMP1 NFkB: Epstein-Barr LMP1 NF-kappaB reporter inhibition; LMP1-induced NF-kappaB luciferase reporter cells, luminescence; inhibition, % at 12.5 µM; hit rate 0.69% among 350,000; AID 504558; in the data active = inhibition above about 41%;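 also: 0% = neutral control wells and 100% = reference inhibitor control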
HSF1 inhib: HSF1 inhibition | NIH3T3-HGL HSE-luciferase, MG132-induced, luminescence 8 h; stronger effect = lower value | activity change, negative = inhibition, % at 7.5 µM (by protocol) | hit rate 0.77% among 300,000;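 active = more than half of replicate wells show activity change below -50%, luminescence cut by over half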;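 also: luciferase reports HSF-1 transcriptional activity via heat shock element; 0% = median of DMSO wells and -100% = zero luminescence signal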
HSF-1 act: increases HSF-1 driven luciferase reporter signal | NIH3T3-HGL HSF-1 luciferase reporter, MG132, 8 h; 100% = twice DMSO control signal | activation, % at 9 µM | hit rate 1.7% among 300,000 | AID 504408;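 active = mean replicate activation of at least 50% with a set share of replicates each reaching 50%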;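 also: 0% = median of the neutral control wells and 100% = twice that signal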
TROY NFkB inh: inhibitors of TROY-dependent NF-kB signaling; Q293 LMP1-TROYcd NF-kB luciferase reporter, 4 h; inhibition, % at 10 µM; hit rate 0.98% among 360,000;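 active = compounds whose plate-normalised and pattern-corrected inhibition of the luciferase reporter signal at the single screening dose is 50% or more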
LGR2 inh: blocks bursicon-induced cAMP signaling via Drosophila LGR2 | AID 720647 | hit rate 0.35% among 380,000 | HEK293 LGR2, CRE-luciferase, bursicon-stimulated, 4 h | inhibition, % at 9.99 µM;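 active = drop in luminescence signal, shown as inhibition above about 50% in the replicate tests, limit read from the data, passing the limit was not always enough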;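 also: agonist challenge used bursicon conditioned medium at about half maximal strength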
TWEAK Fn14 block: inhibitors of TWEAK-Fn14 interaction signaling; TWEAK-stimulated Fn14 reporter cells, luciferase luminescence, 8 h; inhibition, % at 10 µM; hit rate 2% among 360,000; AID 1159606; in the data active = inhibition above about 50%
Active calls of the source: *; . = not tested or not shown. Shown are actives, neighbours in structure and some others; about 3.6% of the full set was active somewhere.

SMILES | EBV LMP1 NFkB | HSF1 inhib | HSF-1 act | TROY NFkB inh | LGR2 inh | TWEAK Fn14 block
Cc1ccc(-c2cc(N)n3nc(-c4ccc(C)cc4)cc3n2)cc1 | 52* | 3 | 18 | 11 | . | 5
CC(C)NC(=O)N(C)C[C@@H]1Oc2cc(-c3cncnc3)ccc2S(=O)(=O)N([C@@H](C)CO)C[C@H]1C | . | . | . | . | -1 | .
Cc1ccc(C(=O)C(C)OC(=O)c2ccccc2[N+](=O)[O-])cc1 (stereo unspecified) | -33 | 51 | 87* | -11 | -21 | 3
COc1ccc(CCNC(=O)c2nnn(-c3ccc4c(c3)OCCO4)c2N)cc1OC | 50* | -76* | -78 | 87* | . | 97*
CCOC(=O)c1c(C)[nH]c(C)c1C(=O)CSc1nc2ccccc2n1CCC#N | -1 | -5 | -3 | -6 | 2 | -24
COCC(=O)Nc1ccc2c(c1)OC[C@H](C)N(C(=O)COC)C[C@@H](C)[C@@H](OC)CN(C)C2=O | . | . | . | . | -1 | .
Cc1ccc(-n2cc3c(=O)n(C)c(=O)n(C)c3c2)cc1C | -6 | -16 | -18 | -27 | . | -13
CC(=O)c1ccc(-n2c(CCC(=O)O)ccc2-c2ccccc2)cc1 | -13 | -8 | 1 | 58* | -6 | 76*
Cc1ccc(NC(=O)c2noc3c2CCCCC3)cc1 | -16 | -3 | 12 | -10 | 24 | 51*
CCOC(=O)c1[nH]c2ccccc2c1NC(=O)c1ccc(Br)o1 | -2 | -2 | 3 | -5 | 12 | 66*
Brc1ccc2c(c1)C(c1cccnc1)=NNC(c1cccs1)=N2 | 10 | 26 | 64* | -29 | -2 | -10
COc1ccc(C2c3ccc(O)cc3Oc3ncn(CCCO)c(=N)c32)cc1 (stereo unspecified) | -1 | 21 | 51* | 8 | 1 | -20
COc1ccc(N/C=C2\CCc3ccccc3C2=O)cc1 | 24 | -2 | 4 | 70* | 81* | 87*
S=C(NCc1cccs1)Nc1ccccc1 | -2 | 5 | -3 | -7 | 13 | -10
CC1(C)CC(=O)C2=C(C1)Nc1ccccc1NC2c1cc(Cl)ccc1O (stereo unspecified) | 85* | 0 | -10 | 8 | 7 | 3
COc1ccccc1-c1ccc([C@H]2[C@@H](CO)N(C(=O)C3CC3)C23CN(C(C)=O)C3)cc1 | . | . | . | . | -16 | .
C/C(=N\NC(=O)c1csc(C)c1C)c1ccco1 | 5 | 46 | 63* | -51 | . | -9
COc1ccc2oc(C(=O)NC3CCCCC3)c(C)c2c1 | -1 | 37 | 61* | -43 | -61 | -32
O=C(NNC(=O)c1cc(-c2ccccc2)nc2ccccc12)Nc1cccc(Cl)c1 | 2 | 0 | -24 | 69* | . | 39
O=C1CSC(c2ccccn2)N1c1ccc(Cl)c(Cl)c1 (stereo unspecified) | -2 | -2 | 3 | -4 | . | 107*
O=C(N/N=C/c1ccccc1Cl)c1cccc(F)c1 | -12 | 42 | 73* | -22 | -55 | -8
Cc1cc(C)c(C)c(OCc2nc(-c3cccnc3)no2)c1 | -2 | 5 | -19 | 21 | . | 11
CCCNC(=O)Cn1cnc2sc(C(=O)N3CCN(Cc4ccc5c(c4)OCO5)CC3)c(C)c2c1=O | 20 | -2 | -8 | 15 | 12 | -20
COc1ccc2c3c([nH]c2c1)[C@@H](CO)N(C(=O)NC(C)C)CC31CN(C(=O)c2cccnc2)C1 | . | . | . | . | 4 | .
CCOC(=O)/C(=N/Nc1ccc(Cl)cc1)Sc1nnnn1-c1ccc(C)cc1 | 1 | 55 | 74* | 7 | 11 | -9
SMILES | EBV LMP1 NFkB | HSF1 inhib | HSF-1 act | TROY NFkB inh | LGR2 inh | TWEAK Fn14 block
COc1ccc(CNc2nc(S(=O)(=O)c3ccccc3)c(Cl)s2)cc1OC | 19 | -2 | -6 | 46 | 26 | 70*
O=C(COC(=O)c1ccc(Cl)nc1)c1ccc2c(c1)OCCO2 | -5 | 41 | 65* | -52 | -42 | -22
C=CCN(c1ccc(C(=O)Nc2ccc3c(c2)n(C)c(=O)n3C)cc1)S(C)(=O)=O | 80* | 8 | 18 | -6 | -6 | -10
Cc1ccccc1-c1cnc2c(c1)C(=O)N([C@@H](C)CO)C[C@H](C)[C@H](CN(C)CC1CCCCC1)O2 | . | . | . | . | -6 | .
C/C(=N\Nc1nc2ccccc2[nH]1)c1ccccn1 | 93* | 14 | 27 | 25 | 23 | 5
Nc1nc(N)nc(-c2cc(O)ccc2O)n1 | 20 | . | . | 19 | 35 | 32
CCOC(=O)c1c(C)oc2c1c(C(c1cccnc1)N1CCOCC1)c(O)c1ccccc12 (stereo unspecified) | 5 | 2 | 1 | -9 | . | 98*
CC(C)(C)c1ccc2c(c1)OC(C(=O)N/N=C\c1ccncc1)CO2 (stereo unspecified) | 7 | 2 | -2 | -6 | 16 | 18
C[C@H](CO)N1C[C@H](C)[C@@H](CN(C)S(=O)(=O)c2ccccc2)OCCCC[C@H](C)Oc2ccc(NS(=O)(=O)c3cn(C)cn3)cc2C1=O | . | . | . | . | -11 | .
COc1cccc(NC(=O)N2CCc3nc(Nc4ccc(C(C)C)cc4)ncc3C2)c1 | . | . | . | 71* | . | 75*
Cc1ccc(-c2nnc(N3CCN(c4ccccn4)CC3)c3ccccc23)cc1 | 22 | -14 | -3 | 54* | . | 49
COc1ccc(NC(=O)Nc2ccc3c(c2)C(=O)N([C@H](C)CO)C[C@@H](C)[C@@H](CN(C)C(=O)Nc2ccc(C(F)(F)F)cc2)O3)cc1 | . | . | . | . | -1 | .
COc1cc(/C=N/NC(=Nc2ccc(C)cc2)c2nc3ccccc3s2)ccc1O | 18 | -73* | -76 | 88* | . | 107*
O=c1oc(-c2ccccc2)cc(Cl)c1Cl | 8 | 309 | 455* | 31 | -6 | 31
O=C(NC(Nc1nc2ccc([N+](=O)[O-])cc2s1)(C(F)(F)F)C(F)(F)F)c1cccnc1 | 32 | 3 | 13 | 15 | . | 51*
O=C(COC(=O)c1ccccc1C(=O)c1ccc(Cl)cc1)NCCc1ccccc1 | -1 | 2 | 6 | -4 | 20 | 27
COc1ccc(S(=O)(=O)NCCSCc2ccco2)cc1 | -12 | 0 | 9 | . | 24 | 72*
